SARS PLP yeast – qHTS of Yeast-based Assay for SARS-CoV PLP. S. cerevisiae expressing SARS-CoV PLpro, growth rescue. Potency, µM (top dose mostly 32.9 µM), for the others: at the highest dose activity, positive = growth rescue, most hits filed as activators. hit rate 0.19% among 330,000. AID 485353, 2010; calls by dose curve; also: 0% is about no effect; nearly all actives have a fitted effect of over 55% in size
Pf growth 96h – Primary qHTS for delayed death inhibitors of the malarial parasite plastid, 96 hour incubation; P. falciparum luciferase reporter growth, 96 h; Potency, µM (top dose mostly 28.7 µM), for inactives: at the highest dose activity change, negative = inhibition, hits mostly inhibitors; hit rate 6.9% among 320,000; AID 504834, 2011; also: % is scaled to controls: 0 for no effect and ±100 for the full control effect
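Two-generation exposure (96 h) targets delayed-death phenotype. Reporter parasites carrying integrated firefly luciferase, in red cells at 2% hematocrit and 0.05% parasitemia final, kept at 37 C, 5% CO2; luminescence loss indicates inhibition.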
AMA1-RON2 inh – qHTS for Inhibitors of AMA1-RON; Towards Development of Antimalarial Drug Lead: Primary Screen; Plasmodium falciparum AMA1 (3D7) - RON2 peptide interaction; AlphaScreen AMA1-biotinylated RON2 peptide binding; Potency, µM (highest dose often 58.2 µM), without a hit: top-dose activity change, negative = inhibition, usual class: inhibitors; hit rate 0.2% among 360,000;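 also: 0% = vehicle wells and -100% = peptide control; nearly all actives have a fitted effect of over 45% in size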
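AMA1 (3D7) with his tag at 25 nM final met compounds first, then biotinylated RON2 peptide at 25 nM; detection used donor plus acceptor beads, 10 µg/mL apiece, read by AlphaScreen after 30 min at room temperature.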
Pf growth 48h – Primary qHTS for delayed death inhibitors of the malarial parasite plastid, 48 hour incubation; P. falciparum luciferase growth in erythrocytes, 48 h; Potency, µM (series often up to 28.7 µM), for inactives: top-dose activity change, negative = inhibition, most hits filed as inhibitors; hit rate 5.9% among 310,000; also: % is scaled to controls: 0 for no effect and ±100 for the full control effect
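Cell-based growth assay: transgenic P. falciparum expressing firefly luciferase, cultured in red cells within RPMI 1640 containing 0.5% w/v Albumax, 24 mM bicarbonate and gentamycin. A drop in luciferase activity indicates inhibition.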
Active calls of the source: *; ? = inconclusive; / = no result shown; [ ] = remark or other dose. Rows were chosen to be rich in hits. Some 9.4% of all compounds tested hit in one or more screens of this group. Unless noted, calls follow the shape of the dose curve; as a rule, active = well fitted curve in the direction sought with a large enough effect; inconclusive = small, poorly fitted or top-dose-only effect, or another doubt; inactive = no such curve, though single readings can be large; an effect the other way counts as inactive or inconclusive. Potency is read from the fitted curve at half-maximal effect.

SMILES	SARS PLP yeast	Pf growth 96h	AMA1-RON2 inh	Pf growth 48h
CC(C)(C)c1cc(C(=O)NNC(=O)Nc2cccc(Cl)c2)n(Cc2ccccc2)n1	-1%	9.3µM*	52%	?
CC1CCCCC1NC(=O)c1cccc(S(=O)(=O)N2CCN(C)CC2)c1 (centres undefined)	-1%	17%	6%	1%
CC(C)[C@@H](C(=O)N1CCCC1)N1C(=O)N2CCc3c([nH]c4ccccc34)[C@@]2(C)C1=O	-6%	10µM*	-3%	?
COc1ccc(CCNC(=O)[C@@H](NC(=O)c2ccccc2F)C(C)C)cc1OC	0%	-1%	14%	?
Cc1cc(C(=O)CSc2nnc(-c3ccc(Cl)cc3)n2C)c(C)n1CC1CCCO1 (centres undefined)	4%	0%	-1%	?
O=C(NC12CC3CC(CC(C3)C1)C2)N1CCN(c2ccccc2)CC1	-5%	375%	18%	?
CN1C2CCC1CC(NC(=O)CSCc1ccc(Cl)cc1Cl)C2 (centres undefined)	1%	13µM*	5%	?
CC1CN(CC(O)COC(c2ccc(Cl)cc2)c2ccc(Cl)cc2)CC(C)O1 (centres undefined)	-19%	?	2%	3.7µM*
COc1ccccc1N(C)S(=O)(=O)c1ccc(C(=O)Nc2ncc(C)s2)cc1	2%	?	55%	?
COc1cc(Br)c(-c2sc(Nc3ccccc3)n[n+]2-c2ccc(F)cc2)cc1OC	6%	3.7µM*	78%	1.9µM*
CCOc1cc(CNCCc2ccc(S(N)(=O)=O)cc2)cc(Cl)c1OCc1ccccc1	-7%	13µM*	-4%	13µM*
CN(C)C(=O)Oc1ccc2c(=O)c(Oc3ccccc3Br)coc2c1	1%	-8%	?	-17%
CC(O)(c1ccc(F)c(F)c1)c1nc(-c2ccc(F)c(Cl)c2)cs1 (centres undefined)	/	/	18%	/
Cc1cc(NC(=O)c2cccc3c2C(=O)N(C2CCCCC2)C3)ccc1Br	13%	?	0%	?
CC(=O)Nc1ccc(NC(=O)c2cc(=O)c3ccc(C)cc3o2)cc1	1%	68%	-1%	31%
CCC(=O)Nc1c(S(=O)(=O)c2ccccc2)c2nc3ccccc3nc2n1C(C)c1ccccc1 (centres undefined)	-8%	12µM*	-16%	12µM*
COc1ccc(/C=N/Nc2cc(C)nc(-n3nc(C)cc3C)n2)cc1	?	?	28%	1.5µM*
COc1ccc(CC(=O)N2CCN(c3ccccn3)CC2)cc1OC	1%	/	-5%	-11%
Cc1ccc2c(c1)nnn2C1CCN(S(=O)(=O)c2ccc(C(=O)N(C)C)cc2)CC1	10%	-25%	-6%	?
COCCN1CCC(CNCc2cn(-c3cc(C)ccc3C)nc2-c2ccccc2)C1 (centres undefined)	0%	?	-5%	4.7µM*
CCOc1ccc(C2OC(=O)Cc3cc(OC)c(OC)cc32)cc1 (centres undefined)	1%	1.2µM*	8%	?
CCOc1ccc2c(c1)c(C(C)=O)c(C)n2Cc1ccco1	5%	4%	-3%	-3%
CCCc1cc(Nc2cccc(OCC)c2)n2ncnc2n1	1%	-7%[5.75 µM]	1%	?
NC(N)=NCc1cccc(I)c1	/	11µM*	2%	?
Cc1ccc(CCNC(=O)C23CN(Cc4ccccc4)CC2C(c2cccc([N+](=O)[O-])c2)=NO3)cc1 (centres undefined)	-1%	?	-18%	2.9µM*
SMILES	SARS PLP yeast	Pf growth 96h	AMA1-RON2 inh	Pf growth 48h
CCCCCc1cc(=O)oc2c(C(CCN(CC)CC)c3ccc(OC)cc3)c(OC)cc(OC)c12 (centres undefined)	0%	1.9µM*	-4%	3.3µM*
CCO[C@H]1OC(C(=O)N2CCN(Cc3ccc4c(c3)OCO4)CC2)=C[C@@H](c2ccccc2)[C@@H]1CCCO	-1%	?	1%	?
CCOC(=O)C(C)Oc1cccc2c(=O)n(CC(=O)Nc3cccc(OC)c3)ccc12 (centres undefined)	4%	3%	-5%	-8%
C#CC[N+](C)(C)CC#Cc1ccccc1	0%	95%	1%	1.7µM*
Cc1ccc(S(=O)(=O)NCC(=O)NC2CCCCCC2)cc1	1%	/	3%	-9%
COc1cc(C2CC(=O)N(CC(=O)NCC3CCCO3)c3ccccc3S2)cc(OC)c1OC (centres undefined)	1%	6%	5%	?
COc1ccc(CCNc2ccncn2)cc1	-5%	-1%	33%	24%
C1=CC2(C=C1)OC21CCC2(C=CC3(C2)OC3C2CCCCC2)CC1 (centres undefined)	/	/	5%	/
c1coc(Cn2c(SCc3nc4ccccc4[nH]3)nnc2-c2cccs2)c1	-4%	10µM*	-8%	-22%
COc1ccc2cc([C@H](C)C(=O)N(C)Cc3ccccc3N3CCCC3)ccc2c1	-8%	3.7µM*	?	?
Cc1ccc(CNC(=O)CSc2c3c(nc4cc(Cl)ccc24)CCCC3)o1	-18%	-4%	6%	15µM*
COc1ccc(S(=O)(=O)N2CCN(C(=O)c3cc(-c4ccccc4OC)n[nH]3)CC2)cc1	-7%	-2%	10%	1.3µM*
Cc1ccc(S(=O)(=O)N2CCCCC2)cc1NC(=O)Cc1c[nH]c2ccccc12	-13%	5.2µM*	-3%	?
COc1ccccc1CN1CCN(C(=O)c2ccncc2)CC1	0%	?	?	-2%
CCO[C@H]1OC(C(=O)N2CCN(Cc3ccc4c(c3)OCO4)CC2)=C[C@@H](C2CC2)[C@@H]1CCCO	1%	7.4µM*	4%	?
N#Cc1c(N)nc2c(c1-c1ccncc1)CCCCC2	7%	7.4µM*	19%	?
O=C(Nc1ccccc1)Nc1nnc(SCc2ccc(Cl)cc2)s1	-13%	?	-5%	5%
CCCC1/C(=N/O)CC(c2ccccc2)NC1c1ccccc1 (centres undefined)	-5%	26%	-5%	12µM*
Clc1ccccc1-c1nnc2sc(-c3ccccn3)nn12	?	?	38%	-15%
O=C(NC1CCCCC1)C(c1cccnc1)N(C(=O)c1csnn1)C1CCCC1 (centres undefined)	-5%	?	-2%	?
CN(C)S(=O)(=O)c1cccc(C(=O)Nc2ccccc2)c1	0%	20%	-4%	31%
CCCN(CC(=O)Nc1ccccc1C)C(=O)c1cccc(S(=O)(=O)N2CCN(c3ccccc3)CC2)c1	-2%	?	-18%	?
COC(=O)C1=C(c2ccc(-c3ccccc3)c(F)c2)C[C@@H]2CC[C@H]1N2C(=O)NCCOc1ccc(OC)cc1	2%	?	-26%	7.4µM*
O=C(/C(=C/c1ccc(Cl)cc1)c1nc2ccccc2[nH]1)c1cccs1	-26%	/	57%	1.7µM*
Cc1cc(C)c2c(CC(=O)NCc3ccco3)coc2c1	-7%	1µM*	-10%	8%
